Measurements reported in PubChem BioAssay (NCATS).
Inconclusive results are not listed. Activity calls are given as the source filed them. Unless noted, the call rests on the fitted dose curve; in most records, active means well fitted curve in the direction sought with a large enough effect; inconclusive means small, poorly fitted or top-dose-only effect, or another doubt; inactive means no such curve, though single readings can be large; an effect the other way counts as inactive or inconclusive.

How the values were obtained:
[1] = Quantitative High-Throughput drug screen in 47 multiple myeloma cell lines against the NCATS MIPE library collection: UTMC2_PLB cell viability assay (AID 1919868); details: CellTiter-Glo ATP luminescence, 48 h; viability (% of DMSO control): at 45.8 µM (top of the series) unless noted; further: nearly all actives have a fitted effect of over 55% in size;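 on viability (% of DMSO control): 100% = DMSO-only wells and 0% = media-only wells without cells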
Summary of the method: (§1)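 Plated at 500 cells per well, myeloma lines received MIPE 4.0 compounds by pin tool. Following 48 h culture at 37 °C, CellTiter-Glo luminescence gave viability relative to DMSO and media-only controls.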

[2] = Quantitative High-Throughput drug screen in 47 multiple myeloma cell lines against the NCATS MIPE library collection: PE2_PLB cell viability assay (AID 1919869); further: nearly all actives have a fitted effect of over 35% in size
Summary of the method: as §1

[3] = Quantitative High-Throughput drug screen in 47 multiple myeloma cell lines against the NCATS MIPE library collection: OPM2_DSMZ cell viability assay (AID 1919872); further: nearly all actives have a fitted effect of over 30% in size
Summary of the method: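 Approved and investigational drugs from MIPE 4.0 were added by pin tool to 500 cells per well. After 48 hours at 37C, ATP-based CellTiter-Glo luminescence indicated remaining viability.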

[4] = Quantitative High-Throughput drug screen in 47 multiple myeloma cell lines against the NCATS MIPE library collection: KMS28BM_JCRB cell viability assay (AID 1919874); further: nearly all actives have a fitted effect of over 35% in size
Summary of the method: as §1

[5] = qHTS drug screen for cell cycle checkpoint inhibitors in PARPi-resistant BRCA-mutant ovarian cancer cell lines. (AID 1963452; calls by dose curve); details: PEO1/OlaR viability, CellTiter-Glo luminescence, 96 h; for Z-AUC: stronger effect = lower value
Summary of the method: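 PEO1, PEO4 and PEO1/OlaR ovarian cancer cells, 600 per well, exposed 96 h at 37C to a dilution series. Viability read by CellTiter-Glo luminescence, normalized to DMSO and empty wells; activity summarized as Z-AUC.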

[6] = Quantitative High-Throughput drug screen in 47 multiple myeloma cell lines against the NCATS MIPE library collection: PCM6_Riken cell viability assay (AID 1919870); further: nearly all actives have a fitted effect of over 30% in size
Summary of the method: as §1

[7] = Quantitative High-Throughput drug screen in 47 multiple myeloma cell lines against the NCATS MIPE library collection: RPMI8226_ATCC cell viability assay (AID 1919871); further: nearly all actives have a fitted effect of over 30% in size
Summary of the method: as §1

[8] = Quantitative High-Throughput drug screen in 47 multiple myeloma cell lines against the NCATS MIPE library collection: KMS11_JCRBsus cell viability assay (AID 1919873); further: nearly all actives have a fitted effect of over 50% in size
Summary of the method: as §1

[9] = qHTS for identification of novel therapeutic agents for treatment of microphthalmiaassociated transcription factor (MiT) renal cell carcinoma (RCC) (AID 1963991; calls by dose curve); details: CellTiter-Glo, 48 h; for Potency: active = Z-AUC below -0.8 in all three lines; for z-score: stronger effect = lower value
Summary of the method: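 Three TFE3-fusion RCC lines (UOK109, UOK124, UOK145), 500 cells/well in complete medium, were treated with MIPE 4.0 compounds for 48 hours at 37 C. Viability was by CellTiter-Glo luminescence, normalized to DMSO (100%) and empty wells (0%); curves fitted over 11 concentrations.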

[10] = qHTS profiling for inhibitors of Plasmodium falciparum proliferation (AID 504749);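 on activity, negative = inhibition: 0% = DMSO vehicle and full inhibition = artemisinin control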; on all read-outs here: nearly all actives have a fitted effect of over 60% in size; details: P. falciparum in erythrocytes, SYBR Green DNA, 72 h; for activity, negative = inhibition: at 28.7 µM (top of the series)
Summary of the method: (§2)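 Three-day growth assay of blood-stage parasites in erythrocytes (0.3% parasitemia, 2.5% hematocrit) at 37 C, 5% CO2, quantified by SYBR Green DNA staining after overnight detergent lysis.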

3D7 = assay: as above; details: P. falciparum in erythrocytes, SYBR Green DNA, 72 h; series mostly up to 28.7 µM
Summary of the method: as §2

7G8 = assay: as above; details: P. falciparum in erythrocytes, SYBR Green DNA, 72 h; series mostly up to 28.7 µM
Summary of the method: as §2

AA1029 = assay: as above; details: P. falciparum in erythrocytes, SYBR Green DNA, 72 h; series mostly up to 28.7 µM
Summary of the method: as §2

AS120 = assay: as above; details: P. falciparum in erythrocytes, SYBR Green DNA, 72 h; series mostly up to 28.7 µM
Summary of the method: as §2

ATS189 = assay: as above; details: P. falciparum in erythrocytes, SYBR Green DNA, 72 h; series mostly up to 28.7 µM
Summary of the method: as §2

ATS95 = assay: as above; details: P. falciparum in erythrocytes, SYBR Green DNA, 72 h; series mostly up to 28.7 µM
Summary of the method: as §2

C2A = assay: as above; details: P. falciparum in erythrocytes, SYBR Green DNA, 72 h; series mostly up to 28.7 µM
Summary of the method: as §2

CP185 = assay: as above; details: P. falciparum in erythrocytes, SYBR Green DNA, 72 h; series mostly up to 28.7 µM
Summary of the method: as §2

CP191 = assay: as above; details: P. falciparum in erythrocytes, SYBR Green DNA, 72 h; series mostly up to 28.7 µM
Summary of the method: as §2

CP192 = assay: as above; details: P. falciparum in erythrocytes, SYBR Green DNA, 72 h; series mostly up to 28.7 µM
Summary of the method: as §2

[11] = measured here: PEO1 parental Z-AUC
[12] = TFE3-RCC UOK109 viability, measured here: UOK109 Z-AUC
[13] = TFE3-RCC viability, measured here: UOK124 Z-AUC
[14] = TFE3-RCC viability, measured here: UOK145 Z-AUC
Potency means the concentration at half of the fitted maximal effect.

Compound: CC(C)CC(=O)Nc1n[nH]c2c1CN(C(=O)C1CCN(C)CC1)C2(C)C
- Potency [1]: 2.35 µM (active)
- Potency [2]: 2.09 µM (active)
- Potency [3]: 2.35 µM (active)
- Potency [4]: 2.35 µM (active)
- Z-AUC [5]: -0.913 (inactive)
- Z-AUC [5, 11]: -0.186
- Z-AUC ([5]; measured here: PEO4 Z-AUC): -0.504

Compound: NC(=O)c1cccc2cn(-c3ccc([C@@H]4CCCNC4)cc3)nc12
- Potency [1]: inactive
- Potency [6]: inactive
- Potency [7]: inactive
- Potency [3]: inactive
- Potency [8]: inactive
- Potency [4]: inactive
- Z-AUC [5]: 0.523 (inactive)
- Z-AUC [5, 11]: -0.0942
- Z-AUC ([5]; measured here: PEO4 Z-AUC): 0.435

Compound: C=CC(=O)Nc1cccc(Oc2nc(Nc3ccc(N4CCN(C)CC4)cc3)ncc2Cl)c1
- Potency [1]: 6.62 µM (active)
- Potency [6]: 16.6 µM (active)
- Potency [7]: 14.8 µM (active)
- Potency [3]: 11.8 µM (active)
- Potency [8]: 1.05 µM (active)
- Potency [4]: 14.8 µM (active)
- Potency ([9]; TFE3-RCC UOK109 viability): 0.833 µM (active)
- z-score [9, 12]: -2.72
- z-score [9, 13]: -0.851
- z-score [9, 14]: -2.36

Compound: COc1cc2nccc(Oc3ccc(NC(=O)C4(C(=O)Nc5ccc(F)cc5)CC4)cc3)c2cc1OC
- Potency [1]: 20.9 µM (active)
- Potency [6]: 2.96 µM (active)
- Potency [7]: 20.9 µM (active)
- Potency [3]: 23.5 µM (active)
- Potency [4]: 20.9 µM (active)

Compound: CC(C)c1cc(C(=O)N2Cc3ccc(CN4CCN(C)CC4)cc3C2)c(O)cc1O
- Potency [1]: 0.372 µM (active)
- Potency [6]: 0.935 µM (active)
- Potency [7]: 0.264 µM (active)
- Potency [4]: 0.235 µM (active)
- Z-AUC [5]: -1.06 (inactive)
- Z-AUC [5, 11]: -0.777
- Z-AUC ([5]; measured here: PEO4 Z-AUC): -0.0282
- Potency ([9]; TFE3-RCC UOK109 viability): 0.418 µM (active)
- z-score [9, 12]: -0.923
- z-score [9, 13]: -0.898
- z-score [9, 14]: -0.85

Compound: COc1cc(C(C)C)c2c(c1)S(=O)(=O)N(COc1cc(=O)n3cccc(OCCN4CCCCC4)c3n1)C2=O
- Potency [1]: 26.4 µM (active)
- Potency [6]: 18.7 µM (active)
- Potency [7]: inactive
- Potency [3]: inactive
- Z-AUC [5]: 1.15 (inactive)
- Z-AUC [5, 11]: 1.06
- Z-AUC ([5]; measured here: PEO4 Z-AUC): 0.892

Compound: CC[C@@H]1C(=O)N(C)c2cnc(Nc3ccc(C(=O)NC4CCN(C)CC4)cc3OC)nc2N1C1CCCC1
- Potency [1]: inactive
- Potency [6]: 7.43 µM (active)
- Potency [7]: 7.43 µM (active)
- Potency [3]: 0.059 µM (active)
- Potency [8]: 0.0209 µM (active)
- Potency [4]: 0.0118 µM (active)
- Potency [5]: 0.0436 µM (active)
- Z-AUC [5, 11]: -2.65
- Z-AUC ([5]; measured here: PEO4 Z-AUC): -2.67
- Potency ([9]; TFE3-RCC UOK109 viability): 4.18 µM (active)
- z-score [9, 12]: -0.898
- z-score [9, 13]: -2.05
- z-score [9, 14]: -1.29

Compound: Cc1cnc(Nc2ccc(F)cc2Cl)nc1-c1c[nH]c(C(=O)N[C@H](CO)c2cccc(Cl)c2)c1
- Potency [1]: 18.7 µM (active)
- Potency [2]: 6.62 µM (active)
- Potency [7]: 20.9 µM (active)
- Potency [8]: 16.6 µM (active)
- Potency [4]: 20.9 µM (active)
- Z-AUC [5]: 0.276 (inactive)
- Z-AUC [5, 11]: 0.0916
- Z-AUC ([5]; measured here: PEO4 Z-AUC): 0.18

Compound: O=c1[nH]c(=O)n(C2CCCO2)cc1F (configuration not stated)
- Potency [1]: inactive
- Potency [6]: inactive
- Potency [7]: inactive
- Potency [3]: inactive
- Potency [8]: inactive
- Z-AUC [5]: 1.33 (inactive)
- Z-AUC [5, 11]: 1.12
- Z-AUC ([5]; measured here: PEO4 Z-AUC): 0.998
- z-score [9, 12]: 0.952
- z-score [9, 13]: 1.45
- z-score [9, 14]: 0.901
- activity, negative = inhibition ([10]; parasite line A): 8.19% (inactive)
- activity, negative = inhibition ([10]; parasite line B): 12.8% (inactive)
- Potency (3D7): inactive
- Potency (7G8): inactive
- Potency (AA1029): inactive
- Potency (AS120): inactive
- Potency (ATS189): inactive
- Potency (ATS95): inactive
- Potency (C2A): inactive
- Potency (CP185): inactive
- Potency (CP191): inactive
- Potency (CP192): inactive

Compound: COCCn1c2c([n+](Cc3cnccn3)c1C)C(=O)c1ccccc1C2=O
- Potency [1]: 0.0418 µM (active)
- Potency [6]: 0.0235 µM (active)
- Potency [7]: 0.0235 µM (active)
- Potency [3]: 0.059 µM (active)
- Potency [8]: 0.0132 µM (active)
- Potency [4]: 0.0148 µM (active)
- Potency ([9]; TFE3-RCC UOK109 viability): 0.0833 µM (active)
- z-score [9, 12]: -3.55
- z-score [9, 13]: -3.42
- z-score [9, 14]: -3.23

Compound: Nc1ccn([C@@H]2O[C@H](CO)[C@H](O)C2(F)F)c(=O)n1
- Potency [1]: 0.0148 µM (active)
- Potency [6]: 1.87 µM (active)
- Potency [7]: 0.469 µM (active)
- Potency [3]: inactive
- Potency [8]: 0.296 µM (active)
- Potency [4]: 5.26 µM (active)
- Potency ([10]; parasite line A): 5.62 µM (active)
- Potency ([10]; parasite line B): 0.316 µM (active)
- Potency (3D7): 3.16 µM (active)
- Potency (7G8): 2.82 µM (active)
- Potency (AA1029): 1.58 µM (active)
- Potency (AS120): 3.55 µM (active)
- Potency (ATS189): 3.98 µM (active)
- Potency (ATS95): 5.62 µM (active)
- Potency (C2A): 3.98 µM (active)
- Potency (CP185): 5.62 µM (active)
- Potency (CP191): 1.41 µM (active)
- Potency (CP192): 6.01 µM (active)

Compound: CC(C)c1cnn2c(NCc3ccccc3)cc(N[C@@H](CO)[C@H](O)CO)nc12
- Potency [1]: 0.209 µM (active)
- Potency [6]: 0.0935 µM (active)
- Potency [7]: 0.332 µM (active)
- Potency [4]: 0.296 µM (active)
- Z-AUC [5]: -1.87 (inactive)
- Z-AUC [5, 11]: -1.92
- Z-AUC ([5]; measured here: PEO4 Z-AUC): -1.77
- Potency ([9]; TFE3-RCC UOK109 viability): 0.372 µM (active)
- z-score [9, 12]: -1.04
- z-score [9, 13]: -0.933
- z-score [9, 14]: -1.84

Compound: CC(C)c1nn(-c2c(Cl)cccc2Cl)c2nc(Cc3ccc(OCCO)cc3)[nH]c(=O)c12
- Potency [1]: 0.0935 µM (active)
- Potency [2]: 0.0743 µM (active)
- Potency [3]: 0.264 µM (active)
- Potency [4]: 0.209 µM (active)
- Z-AUC [5]: -1.25 (inactive)
- Z-AUC [5, 11]: -2.35
- Z-AUC ([5]; measured here: PEO4 Z-AUC): -1.5
- Potency ([9]; TFE3-RCC UOK109 viability): 0.132 µM (active)
- z-score [9, 12]: -2.2
- z-score [9, 13]: -1.63
- z-score [9, 14]: -2.67

Compound: CC(NCc1ccc2c(c1)nc(NC(=O)c1ccc(-c3cn[nH]c3)s1)n2CC(C)(C)O)C(C)(C)C (configuration not stated)
- Potency [1]: 0.105 µM (active)
- Potency [6]: 0.105 µM (active)
- Potency [7]: 0.743 µM (active)
- Potency [3]: 1.05 µM (active)
- Potency [4]: 0.332 µM (active)
- Potency ([9]; TFE3-RCC UOK109 viability): 0.935 µM (active)
- z-score [9, 12]: -1.95
- z-score [9, 13]: -2.39
- z-score [9, 14]: -1.22
